# Screens (PubChem)
# Hits are enriched below; roughly 11% of the tested compounds scored in any of these assays.
# hNpr1 antagonist – antagonists of human natriuretic peptide receptor Npr1 | Potency, µM (highest dose often 46.3 µM), inactives show at the top dose activity change, negative = inhibition, usual class: inhibitors | AID 1347048 | 76,000 compounds, 1.6% hits | HEK293 hNpr1 GloSensor cGMP, ANP-stimulated luminescence | P16066; calls by dose curve; further: nearly all actives have a fitted effect of over 60% in size
#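 Compound pre-incubated 30 min at room temperature on GloSensor-loaded HEK293 cells stably carrying hNpr1 and the pGS-40F cGMP biosensor. Stimulation uses hNppA at 0.1 nM final; luminescence is taken at baseline and 20 min post-agonist.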
# 3T3 cytotox – cytotoxic compounds in NIH 3T3 cells | NIH 3T3 viability, CellTiter-Glo ATP luminescence, 48-72 h | Potency, µM (series often up to 96.7 µM), for inactives: at the top dose activity change, negative = cytotoxicity, most hits filed as inhibitors | 94,000 compounds, 4.3% hits | AID 1345082; further: nearly all actives have a fitted effect of over 55% in size
#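 NIH 3T3 cells at 400 cells/well received 23 nL of compound by pintool and were incubated 48 or 72 h at 37 °C. Viability was read as ATP-coupled CellTiter-Glo luminescence.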
# FLuc inh – inhibitors of firefly (Photinus pyralis) luciferase; P08659; purified P. pyralis luciferase, luminescence, biochemical; 76,000 compounds, 2.5% hits; Potency, µM (series often up to 115 µM), most hits filed as inhibitors; further: nearly all actives have a fitted effect of over 65% in size
# Target sequence (P08659 whole entry, looked up): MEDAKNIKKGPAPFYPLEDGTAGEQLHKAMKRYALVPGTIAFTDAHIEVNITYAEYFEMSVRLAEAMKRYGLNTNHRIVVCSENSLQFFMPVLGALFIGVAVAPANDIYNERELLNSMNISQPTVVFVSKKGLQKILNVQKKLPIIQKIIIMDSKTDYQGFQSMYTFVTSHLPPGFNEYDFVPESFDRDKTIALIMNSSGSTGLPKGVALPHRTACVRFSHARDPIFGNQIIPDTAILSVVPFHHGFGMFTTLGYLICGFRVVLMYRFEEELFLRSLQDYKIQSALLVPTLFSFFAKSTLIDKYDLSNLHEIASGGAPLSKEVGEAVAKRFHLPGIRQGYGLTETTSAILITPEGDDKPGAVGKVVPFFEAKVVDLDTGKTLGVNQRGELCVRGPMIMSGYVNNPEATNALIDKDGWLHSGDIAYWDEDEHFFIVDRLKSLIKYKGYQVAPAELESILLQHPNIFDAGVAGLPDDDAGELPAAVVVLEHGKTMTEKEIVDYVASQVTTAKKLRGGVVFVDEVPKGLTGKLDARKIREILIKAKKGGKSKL
#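 Purified 10nM P. pyralis luciferase with 10uM D-luciferin and 10uM ATP in 50mM Tris acetate pH 7.5, 10mM Mg acetate, 0.01% Tween-20, 0.05% BSA. qHTS titration; luminescence read by CCD imager.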
# HEK cytotox – kills HEK 293 cells | HEK 293 viability, ATP luminescence (CellTiter-Glo), 48-72 h | AID 1345083 | 94,000 compounds, 6.6% hits | Potency, µM (highest dose often 115 µM), for inactives: at the top dose activity change, negative = cytotoxicity, most hits filed as inhibitors; further: nearly all actives have a fitted effect of over 60% in size
#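 HEK 293 cells seeded at 250 cells/well were exposed to compound for 48 or 72 hr at 37 degree Celsius. Viability taken as ATP content by CellTiter-Glo luminescence.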
# * = called active by the depositor; i = inactive; ? = inconclusive; . = no result given; [ ] = dose if it differs, or a comment. Unless noted, the call rests on the fitted dose curve; in most records, active means well fitted curve in the direction sought with a large enough effect; inconclusive means small, poorly fitted or top-dose-only effect, or another doubt; inactive means no such curve, though single readings can be large; an effect the other way counts as inactive or inconclusive. On the % scale 0 is the no-effect control and ±100 the full control effect; potency means the concentration at half of the fitted maximal effect.
SMILES,hNpr1 antagonist,3T3 cytotox,FLuc inh,HEK cytotox
O=C1[C@@H]2C[C@@H](CN2Cc2nccs2)Oc2ccccc2N1Cc1ccc(OC(F)(F)F)cc1,-30%,?,i,?
O=C(NCCCc1ccccc1)C1CCCN(c2nccc(Nc3ccccc3F)n2)C1 (centres undefined),.,32µM*,.,?
O=C(c1ccc(F)c(F)c1)N1CCN(c2cc(-c3ccc(Cl)cc3)[nH]n2)CC1,?,35µM*,i,?
CC(C)(C)CC(=O)Nc1cnc(-c2cccc(Cl)c2)nc1,4µM*,32µM*,0.25µM*,35µM*
COc1ccc(C(=O)N2CCC3(CC2)NC(=O)N(c2cccc(F)c2)N3)cc1,2%,?,i,?
CN(c1cc(=O)c2ccnc(Nc3ccn(C)n3)c2o1)C1CCOCC1,4%[70.6 µM],?,i,-17%[172 µM]
CNC(=O)Nc1ccc(C)n(CC(=O)N2CCN(c3ccccc3OC)CC2)c1=O,5%,i,i,4%
Cc1nnc2ccc(N3CCN(C(=O)Cc4ccccc4Cl)CC3)nn12,.,?,.,-25%
O=C(NCC1CCCN(C(=O)c2ccsc2)C1)c1ccc(-c2ccccc2)cc1 (centres undefined),?,?,?,45µM*
O=C(O)CCn1ncc2cc(OCC3CCN(C(=O)Cc4ccccc4)CC3)ccc21,-1%[70.6 µM],?,i,-12%[172 µM]
Cc1cc(C)cc(-c2ccc(CN3CCCC(N[S+](C)(=O)[O-])C3)cc2)c1 (centres undefined),.,?,.,40µM*
O=C(Nc1ccc2c(N3CCCCC3)ncnc2c1)c1ccc(F)cc1F,3%,22µM*,?,16µM*
Cc1cccc(NC(=O)Nc2ccc(C)n(CC(=O)Nc3ccc(C)c(C)c3)c2=O)c1,-3%,32µM*,i,28µM*
Clc1ccccc1CN1CC[C@H](c2nnc(-c3ccccc3)o2)C1,-2%[70.6 µM],-25%[174 µM],i,-18%[172 µM]
O=C(c1ccc(F)cc1)N1CCCC(C(=O)N2CCC(N3CCOC3=O)CC2)C1 (centres undefined),.,1%,.,i
COc1ccc(OCC2(C)COc3ccc(C(=O)NCc4ccco4)cc3N2)cc1 (centres undefined),?,?,i,?
COc1cccc(C(=O)NCCNC(=O)c2ccc(-c3cccc(C(F)(F)F)c3)cc2)c1,.,-24%,.,?
CC(C)Oc1ccc(CNC(=O)CCC2CCN(S(=O)(=O)c3ccccc3)CC2)cc1,?,?,i,?
Cc1noc(C)c1[S+](=O)([O-])NCCNC(=O)c1ccc(-c2cncnc2)cc1,.,0%,.,-1%
CC(C)Cn1c(=O)c(C(=O)N2CCN(C(=O)N(C)C)CC2)nc2cccnc21,.,-17%,.,-5%
Cc1cc(Cl)ccc1-n1nc(C)c([C@@H]2C=C[C@@H](NC(=O)c3ccc(N(C)C)cc3)C2)c1C,?,?,18µM*,?
COc1ccc(CN2CCC(CO)(CN3CCCC3)CC2)cc1C,-1%,?,i,89µM*
CN1CCN(c2ccc(-c3nccc4c(=O)cc(N(C)C5CCOCC5)oc34)cn2)CC1,4%[70.6 µM],89µM*,i,i
COc1ccc(CN2CCNc3cc(-c4ccnc(C)c4)ncc3C2)cc1,-3%[70.6 µM],?,?,89µM*
O=C1Nc2ccccc2C12CN([S+](=O)([O-])c1cccc(C(F)(F)F)c1)C2,.,?,.,-22%
SMILES,hNpr1 antagonist,3T3 cytotox,FLuc inh,HEK cytotox
O=C(Nc1ccc2c(c1)OCCO2)N1CCC(Cc2noc(C3CCOCC3)n2)C1 (centres undefined),-13%,-35%,18µM*,-7%
O=C(Cc1ccccc1F)Nc1ccc2c(N3CCCCC3)ncnc2c1,?,?,i,?
COCC(=O)NC1CCC12CCN(C(=O)Nc1ccc3c(c1)OCCO3)CC2 (centres undefined),-10%,?,45µM*,-23%
COCCCNC(=O)c1cc(-c2ccc(F)cc2)c2nncn2n1,.,?,.,-11%
O=C(O)CCn1ncc2cc(OC3CCN(C(=O)OCc4ccccc4)CC3)ccc21,-3%[70.6 µM],?,?,-19%[172 µM]
Cc1ccc(NC(=O)Cn2c(-c3ccccc3)nc(C)c(CCO)c2=O)cc1Cl,-15%,28µM*,i,?
O=C(CCCc1ccccc1)N1CCC(C2CCNC2)CC1 (centres undefined),1%,1%,35µM*,-19%
CCOc1cccc(CN2CCCC(COc3ccccc3C(=O)NC(C)C)C2)c1 (centres undefined),1%,?,i,45µM*
Cc1cc(=O)n(CC(=O)Nc2ccc(C)c(Cl)c2)c(N2CCC(C)CC2)n1,?,?,i,32µM*
COc1ccc(-c2cc(C[C@H]3CNCC[C@H]3CC(=O)Nc3nccs3)no2)cc1,-1%[70.6 µM],79µM*,i,100µM*
Clc1ccc(-c2cnc3n2C[C@H](CNC2CCOCC2)OC3)cc1,-9%[70.6 µM],89µM*,i,?
CC(C)Oc1ccc(CN2CCC(CO)(Cc3ccccc3Cl)CC2)cc1CO,0%,25µM*,i,?
COc1cccc(N2CCN(C(=O)c3ccc4c(c3)N(C)C3CCCCCN3C4=O)CC2)c1 (centres undefined),1%,-27%,i,50µM*
CC(=O)N1CCC(c2nc(-c3nnn4c3COC(c3ccc(C)cc3)C4)no2)CC1 (centres undefined),-3%,-14%,i,?
CC(C)NC(=O)c1nc2cccnc2n(CCc2ccccc2)c1=O,.,?,.,20µM*
O=C(NC1CCN(CCn2nc3n(c2=O)CCCC3)C1)c1ccccc1 (centres undefined),.,-10%,.,-1%
COc1cccc(CN2Cc3nc(-c4ccsc4)ccc3OCC2=O)c1,-11%[70.6 µM],?,i,?
COc1ccc(CNC(=O)C2CCCN(c3nccc(Nc4ccc(C)cc4)n3)C2)cc1 (centres undefined),.,?,.,10µM*
O=C([C@@H]1C[C@H](Oc2ccccc2)CN1C(=O)CCC1CCCC1)N1CCCC1,9%,?,i,-27%
COc1ccc(-c2[nH]nc3ncc(-c4ccc(OC)nc4)nc23)c(C)c1,4%[70.6 µM],?,i,22µM*
O=C(NC1CCCCCCC1)c1ccc(Cn2ccn3nc4c(c3c2=O)CCCC4)cc1,-18%,?,i,32µM*
O=C1NCC(=O)N2CC3(CCN(C(=O)C4CCCCC4)CC3)CC12 (centres undefined),.,-6%,.,i
CNC(=O)c1cc(C2CC2)nc2c1c(C1CCCN(C(=O)c3cccnc3)C1)nn2C (centres undefined),.,-12%,.,1%
O=C(C[C@H]1NC(=O)c2ccccc2NC1=O)Nc1nnc(Cc2ccccc2)s1,1%,i,i,-1%
COc1ccc(-c2cc(C[C@@H]3CC[C@H](O)[C@@H](CN(Cc4cccc(OC)c4)Cc4cccc(OC)c4)O3)no2)cc1,11µM*,?,?,?
Cn1cc(CN2CCN3CCCC3C2)c(-c2ccc(C3CCCCC3)cc2)n1 (centres undefined),6%,?,?,25µM*
COc1ccccc1-c1nc(C(=O)NCc2ccc3c(c2)OCO3)n2ccncc12,-16%,-22%,i,?
